Test results from PubChem BioAssay (EPA / NIEHS).
Values joined by “and” are separate entries in the source; they are usually repeats but may differ in a detail not shown here. Equal values may be shown once. Active and inactive are the calls of the source. How the source made its calls: active means hit-call score of the fitted dose curve at least 0.9, where 1 is the maximum; inactive means score below 0.9.

Tests used:
[1] = APR_HepG2_NuclearSize_72hr: Apredica 72-hour HepG2 Assay for Nuclear Size (AID 2282925); settings: high-content imaging, actives raise or lower the signal
Summary of the method: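 HepG2 cells dosed 72 h at 0.39–200 uM (10 concentrations, duplicate) in 0.5% v/v DMSO final. Fixed, Hoechst 33342-stained nuclei imaged; nuclear diameter measured by automated image analysis. Bidirectional fit versus DMSO.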

[2] = ATG_CRE_CIS: Attagene CIS-FACTORIAL HepG2 Assay for human cAMP Responsive Element (CRE) binding protein 3 (AID 2282926); settings: HepG2 CRE cis-reporter, Attagene multiplexed mRNA; actives raise or lower the signal
Summary of the method: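 HepG2 cells transiently transfected with cis-element-driven multiple reporter transcription units; CRE reporter mRNA measured 24 h after dosing by RT-PCR, 6-FAM labelling, HpaI digestion and capillary electrophoresis. Bidirectional fit versus DMSO baseline.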

[3] = target: CCAAT/enhancer-binding protein beta (Homo sapiens) (UniProt P17676); assay: ATG_C_EBP_CIS: Attagene CIS-FACTORIAL HepG2 Assay for human CCAAT/Enhancer Binding Protein (C/EBP) beta (AID 2282927); settings: HepG2 Attagene cis-factorial transcription factor reporter; actives raise or lower the signal
Chain of CCAAT/enhancer-binding protein beta (Homo sapiens) (P17676 whole entry, looked up): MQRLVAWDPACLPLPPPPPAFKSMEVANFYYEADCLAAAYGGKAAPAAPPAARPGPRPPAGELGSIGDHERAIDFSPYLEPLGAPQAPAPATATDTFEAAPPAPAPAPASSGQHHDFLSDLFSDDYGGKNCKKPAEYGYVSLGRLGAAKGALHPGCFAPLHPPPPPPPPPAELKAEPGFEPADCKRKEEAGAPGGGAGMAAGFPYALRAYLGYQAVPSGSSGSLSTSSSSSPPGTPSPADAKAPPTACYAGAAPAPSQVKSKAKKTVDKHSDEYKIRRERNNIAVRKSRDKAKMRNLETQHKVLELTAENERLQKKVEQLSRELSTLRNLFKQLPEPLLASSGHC
Summary of the method: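 HepG2, transient MRTU transfection, 24 h treatment. RT-PCR plus CE fluorescence; DMSO negative control, bidirectional fit.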

[4] = ATG_CMV_CIS: Attagene CIS-FACTORIAL HepG2 Assay for human CMV (Internal Marker) (AID 2282928); settings: HepG2 CMV promoter reporter, transcription factor profiling; actives raise or lower the signal;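 further: endpoint acts as a background internal control marker rather than a target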
Summary of the method: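 Endogenous transcription factor activity read in HepG2 via transfected cis-promoter reporter units. After 24 h dosing, reporter mRNA measured by RT-PCR/capillary electrophoresis; gain or loss of signal fit relative to DMSO.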

[5] = ATG_DR4_LXR_CIS: Attagene CIS-FACTORIAL HepG2 Assay for human Liver X Receptor (LXR), DR4 submotif (AID 2282929); settings: HepG2 Attagene DR4 cis-reporter, mRNA transcription; actives raise or lower the signal
Summary of the method: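 Measures endogenous transcription factor activity via a DR4-driven reporter transcript in human HepG2 cells. Compounds incubated 24 h; mRNA quantified by RT-PCR and capillary electrophoresis, analysed as gain or loss of signal versus DMSO.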

[6] = target: Aryl hydrocarbon receptor (Homo sapiens) (UniProt P35869); assay: ATG_Ahr_CIS: Attagene CIS-FACTORIAL HepG2 Assay for human Aryl Hydrocarbon Receptor (Ahr) (AID 2282930); settings: HepG2 AhR cis-factorial reporter transcription; actives raise or lower the signal
Chain of Aryl hydrocarbon receptor (Homo sapiens) (P35869 whole entry, looked up): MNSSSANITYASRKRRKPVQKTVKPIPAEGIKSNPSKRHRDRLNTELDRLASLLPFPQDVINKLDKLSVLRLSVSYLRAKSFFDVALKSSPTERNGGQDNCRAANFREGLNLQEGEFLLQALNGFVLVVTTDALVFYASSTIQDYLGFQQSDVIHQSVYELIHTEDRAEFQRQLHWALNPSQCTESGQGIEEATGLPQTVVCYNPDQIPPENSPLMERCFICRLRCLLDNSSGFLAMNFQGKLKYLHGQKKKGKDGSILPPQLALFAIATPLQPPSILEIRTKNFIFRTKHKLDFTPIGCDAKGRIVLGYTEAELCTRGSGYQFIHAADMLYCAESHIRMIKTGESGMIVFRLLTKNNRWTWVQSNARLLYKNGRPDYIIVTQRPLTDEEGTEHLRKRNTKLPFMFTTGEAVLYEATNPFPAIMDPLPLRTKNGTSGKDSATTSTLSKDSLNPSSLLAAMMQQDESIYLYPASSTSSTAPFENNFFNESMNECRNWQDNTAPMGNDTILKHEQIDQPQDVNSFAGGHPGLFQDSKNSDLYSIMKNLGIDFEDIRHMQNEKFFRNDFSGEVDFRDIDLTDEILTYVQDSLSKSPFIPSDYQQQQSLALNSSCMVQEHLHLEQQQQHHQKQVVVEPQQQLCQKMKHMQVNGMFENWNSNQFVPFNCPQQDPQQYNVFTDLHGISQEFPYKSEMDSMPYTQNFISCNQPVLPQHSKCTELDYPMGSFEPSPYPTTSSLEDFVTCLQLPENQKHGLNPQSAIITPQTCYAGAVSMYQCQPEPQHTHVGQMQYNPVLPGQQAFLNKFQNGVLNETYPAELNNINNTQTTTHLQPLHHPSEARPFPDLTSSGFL
Summary of the method: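 Endogenous factor activity is tracked through cis-promoter reporter units transfected into HepG2 cells. Transcript levels at 24 h are read by fluorescent RT-PCR and capillary electrophoresis, with activity in either direction scored relative to DMSO.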

[7] = ATG_AP_1_CIS: Attagene CIS-FACTORIAL HepG2 Assay for human Activator Protein 1 (AP-1) (AID 2282931); settings: HepG2 Attagene cis-factorial AP-1 reporter mRNA; actives raise or lower the signal
Summary of the method: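 Bidirectional concentration-response fitting against DMSO controls. Underlying signal: reporter mRNA from cis-promoter constructs in transiently transfected HepG2, measured after 24 h by RT-PCR and capillary electrophoresis.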

[8] = ATG_AP_2_CIS: Attagene CIS-FACTORIAL HepG2 Assay for human Activator Protein 2 (AP-2) (AID 2282932); settings: HepG2 AP-2 cis-reporter, Attagene transcription factor profiling; actives raise or lower the signal
Summary of the method: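 Multiplexed mRNA reporter assay in HepG2: cis-regulated units report endogenous factor activity after 24 h treatment. Fluorescence from capillary electrophoresis of RT-PCR products gives the signal, with DMSO as baseline.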

[9] = ATG_BRE_CIS: Attagene CIS-FACTORIAL HepG2 Assay for human Bone Morphogenetic Protein (BMP) Response Element (BRE) (AID 2282933); settings: HepG2 BMP response element reporter, Attagene transcription factor profiling; actives raise or lower the signal
Summary of the method: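 Endogenous transcription factor activity read in transiently transfected HepG2 cells after 24 h chemical exposure. Bidirectional curve fitting against DMSO; readout is reporter transcript level by RT-PCR with capillary electrophoresis of labelled products.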

[10] = target: Retinoic acid receptor alpha (Homo sapiens) (UniProt P10276); assay: ATG_DR5_RAR_CIS: Attagene CIS-FACTORIAL HepG2 Assay for human Retinoic Acid Receptor Alpha (RARE), DR5 submotif (AID 2282934); settings: HepG2 Attagene cis-factorial RARE DR5 reporter, mRNA; actives raise or lower the signal
Chain of Retinoic acid receptor alpha (Homo sapiens) (P10276 whole entry, looked up): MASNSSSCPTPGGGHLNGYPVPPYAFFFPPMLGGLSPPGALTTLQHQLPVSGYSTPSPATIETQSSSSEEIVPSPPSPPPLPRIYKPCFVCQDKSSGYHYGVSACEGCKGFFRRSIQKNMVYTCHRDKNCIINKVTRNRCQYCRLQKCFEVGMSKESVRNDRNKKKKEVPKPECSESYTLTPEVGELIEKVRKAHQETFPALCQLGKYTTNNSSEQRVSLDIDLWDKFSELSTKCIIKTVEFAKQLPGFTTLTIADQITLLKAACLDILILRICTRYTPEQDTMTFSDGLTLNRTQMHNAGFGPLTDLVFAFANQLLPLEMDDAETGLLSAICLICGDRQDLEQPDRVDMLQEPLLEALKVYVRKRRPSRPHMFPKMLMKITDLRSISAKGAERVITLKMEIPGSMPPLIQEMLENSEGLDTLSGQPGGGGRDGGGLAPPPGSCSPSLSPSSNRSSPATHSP
Summary of the method: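 After 24 h of chemical exposure, transiently transfected HepG2 cells were lysed for total RNA; the DR5-regulated reporter transcript was quantified via RT-PCR and capillary electrophoresis, with activity fitted bidirectionally against DMSO.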

Row | SMILES | outcome [1] | outcome [2] | outcome [3] | outcome [4] | outcome [5] | outcome [6] | outcome [7] | outcome [8] | outcome [9] | outcome [10] | AC50 [1] | AC50 [6] | AC50 [7] | AC50 [9]
1 | OC[C@H]1O[C@@](CO)(O[C@H]2O[C@H](CO)[C@@H](O)[C@H](O)[C@H]2O)[C@@H](O)[C@@H]1O | inactive | inactive | inactive | inactive | inactive | inactive | inactive | inactive | inactive | inactive |  |  |  | 
2 | O=S(=O)(O)c1ccc(N=Nc2c(O)ccc3cc(S(=O)(=O)O)ccc23)cc1 | inactive | inactive | inactive | inactive | inactive | inactive | inactive | inactive | inactive | inactive |  |  |  | 
3 | OCC(CO)(CO)CO | inactive | inactive | inactive | inactive | inactive | inactive | inactive | inactive | inactive | inactive |  |  |  | 
4 | O=C(NO)C1(NS(=O)(=O)c2ccc(Oc3ccc(F)cc3)cc2)CCOCC1 | inactive | inactive | inactive | inactive | inactive | inactive | inactive | inactive | inactive | inactive |  |  |  | 
5 | CC(C)C(=O)Nc1ccc([N+](=O)[O-])c(C(F)(F)F)c1 |  | inactive | inactive | inactive | inactive |  |  | inactive |  | inactive | 111 µM (active) | 135 µM (active) | 23.5 µM (active) | 65.1 µM (active)
6 | O=c1[nH]cnc2c1ncn2[C@H]1CC[C@@H](CO)O1 | inactive | inactive | inactive | inactive | inactive | inactive | inactive | inactive | inactive | inactive |  |  |  | 
7 | OCCNCCO | inactive | inactive | inactive | inactive | inactive | inactive | inactive | inactive | inactive | inactive |  |  |  | 
8 | CC(C)CC(C)O (stereo unspecified) | inactive | inactive | inactive | inactive | inactive | inactive | inactive | inactive | inactive | inactive |  |  |  | 
9 | CC(C)CCCCCCOC(=O)C1CCCCC1C(=O)OCCCCCCC(C)C (stereo unspecified) | inactive | inactive | inactive | inactive | inactive |  | inactive | inactive | inactive | inactive |  | 84.8 µM (active) |  | 
10 | NC(=O)N1c2ccccc2C=Cc2ccccc21 | inactive | inactive | inactive | inactive | inactive | inactive | inactive | inactive | inactive | inactive |  |  |  | 
11 | c1ccc2c(c1)-c1cccc3c1c-2cc1ccccc13 | inactive | inactive | inactive | inactive | inactive |  | inactive | inactive | inactive | inactive |  | 57 nM (active) and 28.1 µM (active) |  | 
12 | NC(N)=O | inactive | inactive | inactive | inactive | inactive |  | inactive | inactive | inactive |  |  |  |  | 
13 | CCOc1ccc2[nH]cc(C(=O)NCc3ccccc3)c(=O)c2n1 | inactive | inactive | inactive | inactive | inactive |  | inactive | inactive | inactive | inactive |  | 4.77 µM (active) |  | 
14 | CCCCCOC(C)=O | inactive | inactive | inactive | inactive | inactive | inactive | inactive | inactive | inactive | inactive |  |  |  | 
15 | Cc1nc(-c2ccccn2)ncc1C(=O)Nn1cc(C)c2cc(F)ccc21 | inactive | inactive | inactive | inactive | inactive |  | inactive | inactive | inactive | inactive |  |  |  | 
16 | OCCC(F)(F)C(F)(F)C(F)(F)C(F)(F)F |  | inactive | inactive | inactive | inactive | inactive | inactive | inactive | inactive | inactive |  |  |  | 
17 | O=C(N[C@H](CO)[C@H](O)c1ccc([N+](=O)[O-])cc1)C(Cl)Cl |  | inactive | inactive | inactive | inactive | inactive | inactive | inactive | inactive | inactive |  |  |  | 
18 | O=C(O)CO |  | inactive | inactive | inactive | inactive | inactive | inactive | inactive | inactive | inactive |  |  |  | 
19 | CCCC(CCC)C(=O)O | inactive | inactive | inactive | inactive |  | inactive | inactive | inactive | inactive |  |  |  |  | 
20 | Cn1cc[nH]c1=S | inactive | inactive | inactive | inactive |  | inactive | inactive | inactive | inactive | inactive |  |  |  | 
